Pf growth 48h: Primary qHTS for delayed death inhibitors of the malarial parasite plastid, 48 hour incubation. actives 5.9% (n = 310,000). AID 504832, 2011. P. falciparum luciferase growth in erythrocytes, 48 h. Potency, µM (series often up to 28.7 µM), inactives show top-dose activity change, negative = inhibition, hits mostly inhibitors; active = well fitted inhibition curve with a large enough effect; inconclusive = small, poorly fitted or top-dose-only effect, or another doubt; inactive = no such curve, though single readings can be large or run the other way; also: potency is read from the fitted curve at half-maximal effect; % is scaled to controls: 0 for no effect and ±100 for the full control effect
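Compounds are pin-transferred into medium, infected erythrocytes (2% hematocrit, 0.1% parasitemia final) are added, and plates sit one parasite generation at 37 C in 5% CO2. Detection reagent is then added and luminescence measured.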
Pf growth 96h: Primary qHTS for delayed death inhibitors of the malarial parasite plastid, 96 hour incubation. P. falciparum luciferase reporter growth, 96 h. Potency, µM (doses to about 28.7 µM), for inactives: at the highest dose activity change, negative = inhibition, most hits filed as inhibitors. actives 6.9% (n = 320,000); active = well fitted inhibition curve with a large enough effect; inconclusive = small, poorly fitted or top-dose-only effect, or another doubt; inactive = no such curve, though single readings can be large or run the other way; also: potency is read from the fitted curve at half-maximal effect; % is scaled to controls: 0 for no effect and ±100 for the full control effect
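Luminescence readout: decreased luciferase signal marks inhibited growth of reporter-expressing P. falciparum in infected red cells (2% hematocrit, 0.05% parasitemia final), exposed to compound two generations (96 h, 37 C, 5% CO2).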
NS1 inh: qHTS Assay for Inhibitors of Influenza NS1 Protein Function. Potency, µM (titrated, usually from 46.1 µM), without a hit: top-dose activity, positive = more growth. actives 0.4% (n = 270,000); also: potency is read from the fitted curve at half-maximal effect; actives are rising curves; nearly all actives have a fitted effect of over 50% in size
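Read-out: OD600 growth recovery of NS1-expressing budding yeast. Cells grown overnight at 30C in -URA glucose medium, washed, resuspended and diluted 1:100 in 2% galactose assay medium, pH 6.0. Same strain lacking NS1 served as positive control.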
SARS PLP yeast: qHTS of Yeast-based Assay for SARS-CoV PLP; S. cerevisiae expressing SARS-CoV PLpro, growth rescue; Potency, µM (series often up to 32.9 µM), inactives show at the top dose activity, positive = growth rescue, most hits filed as activators; actives 0.19% (n = 330,000); also: potency is read from the fitted curve at half-maximal effect; 0% is about no effect; nearly all actives have a fitted effect of over 55% in size
NS1 inh valid: Assay for Inhibitors of Influenza NS1 Protein Function: Hit Validation; activity change, negative = inhibition, % at 32.9 µM; shares compounds with NS1 inh; influenza NS1 function cell assay, 15-point titration; 1,400 tested, under 10 active; also: 0% is about no effect
* = called active by the depositor; [ ] = remark or other dose. This is a sample that favours compounds with a hit; in the whole collection about 10% have one here. Unless noted, calls follow the shape of the full dose curve.

`Cc1onc(-c2ccccc2)c1C(=O)NN1CCOCC1` gave SARS PLP yeast 2.5%.
Screening CCn1c(SCC(=O)NC2CC2)nnc1-c1cccc(OC)c1 returned Pf growth 48h -16.5%, Pf growth 96h 88.9%, NS1 inh 9.5% and SARS PLP yeast 1.5%.
Cn1cc(C(=O)N2CCCC(Nc3ccc(F)cc3)C2)c2ccccc21 (configuration not stated) was read as Pf growth 48h -3.5%, Pf growth 96h -7.6%, NS1 inh -2.8% and SARS PLP yeast -5.2%.
For O=[N+]([O-])c1ccccc1S(=O)(=O)Oc1ccccc1/C=N/n1cnnc1 the results were Pf growth 48h -19.8%, Pf growth 96h 1.85µM*, NS1 inh 20µM*, SARS PLP yeast 10.5% and NS1 inh valid -30.1.
`CCOC(=O)c1c(C)[nH]c(C(=O)C(C)OC(=O)c2cccc(OCc3c(C)noc3C)c2)c1C` (configuration not stated) gave Pf growth 48h -24.2%, Pf growth 96h 0.8%, NS1 inh 12.6µM*, SARS PLP yeast -1.7% and NS1 inh valid -8.4.
Screening CC1CCCN(C(=O)Cn2nnc(-c3ccc(N(C)C)cc3)n2)C1 (configuration not stated) returned Pf growth 48h inconclusive, Pf growth 96h inconclusive, NS1 inh 6.7% and SARS PLP yeast -10.3%.
Screening C/C=C\C(=O)N(CC)c1ccccc1C returned Pf growth 48h -12.0%[12.8 µM] and Pf growth 96h 4.3%[12.8 µM].
For N#C/C(=C/c1cn(-c2ccccc2)nc1-c1cccc(S(=O)(=O)N2CCOCC2)c1)C(=O)NCc1ccco1 the results were Pf growth 48h -8.0%, Pf growth 96h -27.1%, NS1 inh 2.2% and SARS PLP yeast 10.7%.
`C/C(N)=C(/C#N)C(=O)CSc1n[nH]c(-c2ccccc2Br)n1` gave Pf growth 48h inconclusive, Pf growth 96h inconclusive, NS1 inh 3.98µM*, SARS PLP yeast 8.5% and NS1 inh valid -0.5.
Screening COc1cc(/C=N/NC(=O)c2sc3nc(C)cc(C)c3c2N)ccc1O returned Pf growth 48h inconclusive, Pf growth 96h inconclusive, NS1 inh inconclusive, SARS PLP yeast 1.7% and NS1 inh valid 4.6.
For Cc1ccc(C(=O)OC/C(O)=C(\C#N)c2nc3ccccc3[nH]2)cc1S(=O)(=O)N1CCOCC1 the results were Pf growth 48h 8.4%, Pf growth 96h inconclusive, NS1 inh 10µM*, SARS PLP yeast -15.8% and NS1 inh valid 18.4.
O=C(Cc1ccc(O)cc1)N/N=C/c1cccs1 was read as Pf growth 48h 0.9%, Pf growth 96h -18.6%, NS1 inh -3.3% and SARS PLP yeast 0.0%.
`COC(=O)C(C)Sc1nc2ccsc2c(=O)n1Cc1ccccc1` (configuration not stated) gave Pf growth 48h -37.8%, Pf growth 96h -23.6%, NS1 inh -12.1% and SARS PLP yeast -1.0%.
Screening COc1ccc(C)cc1NC(=O)C(Sc1nnc(-c2cccs2)o1)c1ccccc1 (configuration not stated) returned Pf growth 48h inconclusive, Pf growth 96h inconclusive, NS1 inh 11.2µM*, SARS PLP yeast 15.5% and NS1 inh valid -26.4.
For O=C(NCCCCc1ccccc1)C1CC(c2cc(C(F)(F)F)cc(C(F)(F)F)c2)=NO1 (configuration not stated) the results were Pf growth 48h 24.0%, Pf growth 96h 36.8%, NS1 inh 2.4% and SARS PLP yeast 0.0%.
Screening CCC(C)(C)n1nnnc1C(c1ccc(C)cc1)N1CCSCC1 (configuration not stated) returned Pf growth 48h -24.4%, Pf growth 96h inconclusive, NS1 inh -6.8% and SARS PLP yeast -5.0%.
For Cc1cc(-c2onc(C)c2C(=O)Nc2ccc(C(F)(F)F)cc2)no1 the results were Pf growth 48h 64.9%, Pf growth 96h 70.7%, NS1 inh -0.4% and SARS PLP yeast 0.6%.
`Oc1ccc(Nc2nc(-c3ccc(O)cc3)cs2)cc1` gave Pf growth 48h -50.3%, Pf growth 96h -22.7%, NS1 inh 2.82µM*, SARS PLP yeast 7.4% and NS1 inh valid 10.0.
